Test results taken from PubChem BioAssay (NCATS).
Results filed as inconclusive are left out. Activity calls are given as the source filed them. Calls come from the whole dose curve; as a rule, active = well fitted curve in the direction sought with a large enough effect; inconclusive = small, poorly fitted or top-dose-only effect, or another doubt; inactive = no such curve, though single readings can be large; an effect the other way counts as inactive or inconclusive.

Experiments:
HEK293T = assay: qHTS assay to identify novel small-molecules to repurpose for Merkel cell carcinoma treatment (AID 1296009); conditions: MCC and control cell lines, CellTiter-Glo viability, 72 h; at 44.8 µM (top of the series) unless noted; note: nearly all actives have a fitted effect of over 60% in size
Summary of the method: (§1)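 Cells were incubated with compound for 72 hr at 37 degree celsius before CellTiter-Glo addition. Luminescence was normalized with no-cell wells as full cytotoxicity and DMSO as baseline.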

MCC-13 = assay: as above; conditions: MCC and control cell lines, CellTiter-Glo viability, 72 h; series mostly up to 46 µM
Summary of the method: as §1

MCC-26 = assay: as above; conditions: MCC and control cell lines, CellTiter-Glo viability, 72 h; series mostly up to 46 µM
Summary of the method: as §1

MKL-1 = assay: as above; conditions: MCC and control cell lines, CellTiter-Glo viability, 72 h; series mostly up to 46 µM
Summary of the method: as §1

MKL-2 = assay: as above; conditions: MCC and control cell lines, CellTiter-Glo viability, 72 h; series mostly up to 46 µM
Summary of the method: as §1

NIH3T3 = assay: as above; conditions: MCC and control cell lines, CellTiter-Glo viability, 72 h; series mostly up to 44.8 µM
Summary of the method: as §1

UISO = assay: as above; conditions: MCC and control cell lines, CellTiter-Glo viability, 72 h; series mostly up to 46 µM
Summary of the method: as §1

WaGa = assay: as above; conditions: MCC and control cell lines, CellTiter-Glo viability, 72 h; series mostly up to 46 µM
Summary of the method: as §1

C33A = assay: Primary qHTS to identify gynecologic anti-cancer compounds using libraries of approved drugs and bioactive compounds (AID 1345084); conditions: Gynecologic cancer cell panel viability, ATPlite luminescence, 48 h; series mostly up to 57.5 µM; note: nearly all actives have a fitted effect of over 55% in size
Summary of the method: (§2)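 48 h compound exposure at 37 C, 5% CO2; five-point qHTS. ATPlite luminescence readout of cell ATP.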

CAOV3 = assay: as above; conditions: Gynecologic cancer cell panel viability, ATPlite luminescence, 48 h; series mostly up to 57.5 µM
Summary of the method: as §2

Measured: Potency

COc1ccccc1OCC(O)CN1CCN(CC(=O)Nc2c(C)cccc2C)CC1 (centres undefined)
not listed: CAOV3
inactive: all other assays above

N[C@@H](Cc1c[nH]c2ccc(O)cc12)C(=O)O
inactive: HEK293T | MCC-13 | MCC-26 | MKL-1 | MKL-2 | C33A

Cc1ccccc1N1C(=O)c2cc(S(N)(=O)=O)c(Cl)cc2NC1C (centres undefined)
inactive: all assays above

O=C1N(c2ccccc2)c2ccccc2C1(Cc1ccncc1)Cc1ccncc1
not listed: NIH3T3 | CAOV3
inactive: all other assays above

NC12CC3CC(CC(C3)C1)C2
not listed: MCC-26 | CAOV3
inactive: all other assays above

CCN1CCCC1CNC(=O)c1cc(S(=O)(=O)CC)c(N)cc1OC (centres undefined)
not listed: HEK293T
inactive: all other assays above

Clc1ccc2nsnc2c1NC1=NCCN1
inactive: all assays above

CC(C)Cc1ccc(C(C)C(=O)O)cc1 (centres undefined)
inactive: MCC-13 | MCC-26 | MKL-1 | MKL-2 | NIH3T3 inactive [at 17.4 µM] | UISO | WaGa | C33A

CC1COc2c(N3CCN(C)CC3)c(F)cc3c(=O)c(C(=O)O)cn1c23 (centres undefined)
not listed: MCC-26 | CAOV3
inactive: all other assays above

CC[N+](CC)(CC)CCOc1cccc(OCC[N+](CC)(CC)CC)c1OCC[N+](CC)(CC)CC
not listed: CAOV3
inactive: all other assays above

CN(C)CCOC(c1ccccc1)c1ccccc1
inactive: all assays above

NCCS(=O)(=O)O
not listed: MCC-26 | CAOV3
inactive: all other assays above

CN(C)C(=N)N=C(N)N
not listed: NIH3T3
inactive: all other assays above

Nc1ccn([C@H]2CC[C@@H](CO)O2)c(=O)n1
not listed: NIH3T3
inactive: all other assays above

NCCc1cnc[nH]1
not listed: MCC-26
inactive: all other assays above

Nc1c2c(nc3ccccc13)CCCC2
not listed: HEK293T | CAOV3
inactive: all other assays above

NC(=O)OCC(COC(N)=O)c1ccccc1
not listed: CAOV3
inactive: all other assays above

COc1ccc2[nH]cc(CCNC(C)=O)c2c1
not listed: MCC-26
inactive: all other assays above

CN(CCOc1ccc(NS(C)(=O)=O)cc1)CCc1ccc(NS(C)(=O)=O)cc1
inactive: all assays above

CCc1cccc2c3c([nH]c12)C(CC)(CC(=O)O)OCC3 (centres undefined)
not listed: NIH3T3 | CAOV3
inactive: all other assays above
